Drawing on the supplement of paper PMC6555819, this text covers PBM binding z-score for 7 sequences.

What all share (experiment): PBM binding z-score (relative to random genomic background probes); higher = stronger binding; sequences stand for … in GC…GCGATTGACAGCGTAGAATGAAGG
Test [1] has as its system RARb homodimer (NR concentration 270 nM). An outline of the steps:
(§1)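 Ligand-free nuclear receptor dimers were bound for 1 h to custom Agilent 4×180K protein-binding microarrays. Detection used antibodies against each partner (one per run). Binding z-scores rest on regression-normalized fluorescence, with random background probes as the reference.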

For test [2], the system named is RARg:RXRa (NR concentration 270 nM, RXRa partner concentration 90 nM). The procedure, abridged: as §1
Test [3] relates to RARg homodimer (NR concentration 270 nM). An outline of the steps: as §1
Test [4] concerns RXRa DBDmut IVT, anti-RXR (DBD mutation: RXRa K156A/R161A, NR concentration 90 nM). The procedure, abridged:
as §1

Test [5] has as its system RXRa homodimer (NR concentration 180 nM). An outline of the steps: as §1
Test [6] concerns THRa:RXRa (NR concentration 90 nM, RXRa partner concentration 90 nM). The procedure, abridged:
as §1

Test [7] relates to THRa homodimer (NR concentration 90 nM). An outline of the steps: as §1
In test [8] the test system is VDR homodimer (NR concentration 270 nM). An outline of the steps:
as §1

With GGAACGAGGGCAAAGTTAATAGCATCTGTCGACG, the PBM binding z-score in test [1] was determined as 1.24; in test [2], 1.77; in test [3], 1.99; in test [4], 2.78; in test [5], 1.55; in test [6], 1.27. The PBM binding z-score was -0.176 in test [7] and 1.31 in test [8].
For ATATGTAGGTTAGCTGGGGTTATTCAGACTAGGC, the PBM binding z-score in test [1] turned out to be 1.42; in test [2], 1.54; in test [3], 0.961; in test [4], 0.972; in test [5] it was 2.43; in test [6], 4.32. Besides, the values for the PBM binding z-score in test [7] and in test [8] were 1.11 and 1.65, respectively.
CCTACTGGGCCATAAAGGTCATTGATGCCGATAA: the PBM binding z-score in test [1] came to 4.17; in test [2], 4.52; in test [3], 3.88; in test [4], 0.623; in test [5] it was 4.73; in test [6], 3.05. The PBM binding z-score in test [7] was found to be 0.441; in test [8], 2.92.
With ATCGTAAGGTCGAAGGTGAGTATACCCACCCGAA, the PBM binding z-score in test [1] is 1.59; in test [2], 2.97; in test [3], 2.44; in test [4], 1.58; in test [5] it was 3.4; in test [6] it was 2.98. The PBM binding z-score in test [7] was 1.59; in test [8], 0.909.
As to TGTACAGGGTCAAAGGCCAGAGTACGAATGTCGA, the PBM binding z-score in test [1] was determined as 3.31; in test [2], 5.52; in test [3], 4.74; in test [4] it was 2.86; in test [5], 6.85; in test [6], 3.43. Further, the PBM binding z-score was determined as 0.326 in test [7] and 2.65 in test [8].
As to CTCGAAAGGTCGTGTTCAGGTGAGTATACCAAAC, the PBM binding z-score is 2.87 in test [1]; 4.55 in test [2]; 3.44 in test [3]; 2.35 in test [4]; 4.3 in test [5]; 4.17 in test [6]. The PBM binding z-score in test [7] and in test [8] was 1.16 each time.
Regarding ATATGTATGTTACATCCGGGTCATTCAGGCTATG, the PBM binding z-score in test [1] came to 2.37; in test [2], 1.63; in test [3], 1.26; in test [4] it was 0.811; in test [5], 2.21; in test [6] it was 3.04. Also, the PBM binding z-score in test [7] came out at 2.62; in test [8], 1.99.
